Experimental data published in PubChem BioAssay AID485395 (ICCB-Longwood Screening Facility, Harvard Medical School, 2010).
Among all 120,000 compounds or so, about 55 (0.05%) were called active. No stated cut-off is given here; in the data, active means inhibition above about 25% (passing the limit was not always enough); inactive means the rest. What follows is part of a selection rich in actives, with near analogues and random picks from the rest.

The compounds below were run on replicative DNA helicase (DnaC/DnaB), Staphylococcus aureus (assay: S. aureus DnaC helicase unwinding inhibition – biochemical, fluorescence unwinding readout, primary screen (AID 485395;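 further: 0% = mean of negative control wells and 100% = mean of positive control wells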)). Details: purified S. aureus helicase, fluorescence unwinding assay; stronger effect = higher value; concentration not given here.

| SMILES | inhibition |
| --- | --- |
| Cn1c(-c2ccco2)nn(C2CC(=O)C3OCC2O3)c1=S (stereo not given) | -1% (inactive) |
| CCOC(=O)c1c2c(n(-c3ccccc3)c1N)OC(=N)C(C#N)C2c1ccc(Br)cc1 (stereo not given) | -19% (inactive) |
| c1csc(-c2csc(Cc3nc(-c4cccs4)cs3)n2)c1 | 36% (inactive) |
| CCN(Cc1ccc(Cl)s1)Cn1c(CO)nc2ccccc21 | -6% (inactive) |
| CC1(C)CC(=NNC(N)=S)CC(C)(C)N1 | 0% (inactive) |
| Cc1cc(C)cc(NC(=O)N2CCC3(CC2)OCCO3)c1 | 24% (inactive) |
| CC(C)c1ccc(N=Cc2cccs2)cc1 | 21% (inactive) |
| COc1ccc(OC)c(NC(=O)CSc2nccn2-c2cccc(Cl)c2)c1 | 3% (inactive) |
| CCOC(=O)c1c(Cc2cccc(C)c2)c[nH]c1-c1ccccc1 | 9% (inactive) |
| Cc1ccc(C(=O)COC(=O)c2cc3cc(Br)ccc3oc2=O)cc1 | -19% (inactive) |
| CCN(CC)c1nc(-c2ccccc2O)nc2ccccc12 | -3% (inactive) |
| Cc1ccc(-c2nc(C#N)c(NCc3ccc4c(c3)OCO4)o2)cc1 | 5% (inactive) |
| CC1=NN(C(N)=S)C(=O)C1 | -7% (inactive) |
| COC(=O)c1c(Cn2cc(Br)ccc2=O)nc2ccccc2c1C | 0% (inactive) |
| Cc1c(/C=C(\C#N)C(=O)O)cc(C#N)n1C | -11% (inactive) |
| CCOC(=O)c1cnc2c(C)cc(C)cc2c1NCCN(C)C | 13% (inactive) |
| CC1Nc2ccc(C(=O)N3CCC4(CC3)OCCO4)cc2NC1=O (stereo not given) | 34% (inactive) |
| CCOc1nc(NC(=O)NC(=O)c2cccs2)nc(-c2ccccc2)n1 | 11% (inactive) |
| COC(=O)N/N=C(\C)c1ccc2c(c1)Nc1ccccc1S2 | 8% (inactive) |
| Cc1sc2nc(CN3CCCC3)nc(NC(C)C)c2c1C | -5% (inactive) |
| Nc1cc(N)cc(C(F)(F)C(F)(F)C(F)(F)F)c1 | 23% (inactive) |
| O=S1(=O)CCC(N=Cc2cn(-c3ccccc3)nc2-c2ccccc2)C1 (stereo not given) | 10% (inactive) |

| SMILES | inhibition |
| --- | --- |
| Clc1cccc2c(N3CCN(Cc4ccccc4)CC3)cnnc12 | 17% (inactive) |
| CCOC(=O)c1sc2nc(CN3CCCCC3)nc(NC3CC3)c2c1C | 16% (inactive) |
| COc1nc(-c2ccccc2)ccc1-c1noc(C(C)C)n1 | 2% (inactive) |
| CC(=O)N1CCc2c(sc3c2c(=O)n(Cc2ccccc2)c(=O)n3Cc2cccc(C)c2)C1 | -4% (inactive) |
| O=C(NCc1ccccc1)N1CCC(CN2CCCCC2)CC1 | 4% (inactive) |
| COc1ccc(/C=C2\Oc3cc(OC(=O)c4ccc(F)cc4)ccc3C2=O)cc1 | 5% (inactive) |
| CCCN(CC1CC1)C(=O)CSc1nc(N)cc(N)n1 | 27% (inactive) |
| CCCCNC(=O)Cn1c(-c2ccc(C)cc2)noc1=O | 10% (inactive) |
| CCOC(=O)c1cnc2c(C)c(C)ccc2c1NCCCN(C)C | 65% (active) |
| CCOC(=O)Cc1sc(NC(C)=O)nc1-c1ccccc1 | -9% (inactive) |
| N#Cc1cccc(OCC(=O)NCC(F)(F)F)c1 | 12% (inactive) |
| O=C(NC(c1ccccc1)c1ccccc1)C1COC2C=CC=CC2O1 (stereo not given) | 5% (inactive) |
| CC(=O)Nc1ncc(Cc2ccc(C)cc2)s1 | 7% (inactive) |
| CCOC(=O)c1c(CN2CCN(CC#N)CC2)n(-c2ccccc2)c2ccc(O)cc12 | -1% (inactive) |
| c1ccc(CCNCc2cn[nH]c2-c2cccs2)cc1 | -16% (inactive) |
| NS(=O)(=O)c1ccc(CNC(=O)c2cccc3cccnc23)cc1 | -13% (inactive) |
| CCN(C(=O)Cc1noc2ccccc12)c1cc(OC)ccc1OC | 9% (inactive) |
| CC1(C)C=C(C(=O)N2CCCCC2)C(C)(C)N1 | 5% (inactive) |
| N#CNc1nc2ccccc2nc1Cl | 2% (inactive) |
| O=C(CN1CCC(c2nc(-c3ccncc3)n[nH]2)CC1)N1CCN(c2ccccc2F)CC1 | -6% (inactive) |
| NC(=O)C1CCN(C(=O)COc2ccc(Cl)cc2Cl)CC1 | 0% (inactive) |
| COCCNC(=O)Cn1cc(/C=C2\C(=O)NC(=O)N(C3CCCCC3)C2=O)c2ccccc21 | -31% (inactive) |

| SMILES | inhibition |
| --- | --- |
| COc1ccc(Cc2nn3c(C(C)(C)C)nnc3s2)cc1OC | -4% (inactive) |
| CCCCSc1nc2ccccc2[nH]1 | -5% (inactive) |
| CC(C)(C)NC(=O)C(C)(C)Oc1ccc(Cl)cc1 | -13% (inactive) |
| CCCNc1cc(C)nc2nc(-c3ccc(OC)cc3)nn12 | 12% (inactive) |
| COc1ccc(/C=N/N2C(=O)c3ccccc3C2=O)cc1OC | -16% (inactive) |
| N#Cc1ccc(NC(=O)/C=C/c2ccccc2)cc1 | 4% (inactive) |
| Cc1nn(CC(=O)NCCc2ccccc2)c(=O)c2cc3occc3n12 | 8% (inactive) |
| c1ccc(-n2nnnc2N2CCCC2c2nc3ccccc3s2)cc1 (stereo not given) | -12% (inactive) |
| Cc1[nH]n(-c2ccccc2)c(=O)c1CCC#N | -6% (inactive) |
| CN1C/C(=C/c2ccc3c(c2)OCCO3)C(=O)/C(=C/c2ccc3c(c2)OCCO3)C1 | 8% (inactive) |
| Cc1ccc(C)c(C(C)NC(=O)Cc2c(C)noc2C)c1 (stereo not given) | -13% (inactive) |
| O=C(N/N=C/c1ccc(F)cc1)c1n[nH]c2c1CCC2 | 15% (inactive) |
| NC(=O)COC(=O)/C=C/c1ccc(S(=O)(=O)N2CCOCC2)cc1 | -10% (inactive) |
| CCCc1nnc(SCC(=O)N2CCCC2)n1CCOC | 3% (inactive) |
| CCNC(=O)C1CCN(c2ncnc3c2nc2n3CCCCC2)CC1 | -22% (inactive) |
| CCN(CC)C(=O)c1ccc(CS(=O)c2cccc(Cl)c2)o1 (stereo not given) | 24% (inactive) |
| N#Cc1c(N)nc2c(c1N)CC(=O)N2c1ccccc1 | -11% (inactive) |
| COC(CNC(=O)c1c[nH]c2ccc(S(=O)(=O)N(C)c3ccc(C(C)C)cc3)cc2c1=O)OC | -3% (inactive) |
| COC(=O)c1ccc2c(c1)C(=O)/C(=C\c1ccccc1O)O2 | 4% (inactive) |
| Cc1nc(-c2ccccc2)sc1C(=O)NCC1CCCO1 (stereo not given) | -20% (inactive) |
| CC(C)NC(=O)CCc1c[nH]c2ccccc12 | 13% (inactive) |
